Laboratory results published in paper PMC11006913.
Positions count from the first letter of the chain named.

Legend:
Assay in all cases: PBM; 200 nM protein, PBS
Settings in all cases: dsDNA, one strand shown
[1] = molecular target: T1, SIX6 (Homo sapiens, UniProt O95475 114-200, L167I)
T1 sequence: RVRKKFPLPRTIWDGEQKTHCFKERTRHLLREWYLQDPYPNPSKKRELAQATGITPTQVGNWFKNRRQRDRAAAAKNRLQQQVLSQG

[2] = molecular target: T2, SIX6 (Homo sapiens, UniProt O95475 114-200, L143V)
T2 sequence: T1 sequence with L30V, I54L

[3] = molecular target: T3, SIX6 (Homo sapiens, UniProt O95475 114-200, H141N)
T3 sequence: T1 sequence with H28N, I54L

[4] = molecular target: T4, SIX6 (Homo sapiens, UniProt O95475 114-200, T165P)
T4 sequence: T1 sequence with T52P, I54L

[5] = molecular target: T5, SIX6 (Homo sapiens, UniProt O95475 114-200, L167M)
T5 sequence: T1 sequence with I54M

[6] = molecular target: T6, SIX6 (Homo sapiens, UniProt O95475 114-200, L143M)
T6 sequence: T1 sequence with L30M, I54L

[7] = molecular target: T7, SIX6 (Homo sapiens, UniProt O95475 114-200, L143I)
T7 sequence: T1 sequence with L30I, I54L

[8] = molecular target: T8, SIX6 (Homo sapiens, UniProt O95475 114-200, T165G)
T8 sequence: T1 sequence with T52G, I54L

[9] = molecular target: T9, SIX6 (Homo sapiens, UniProt O95475 114-200, T139Q)
T9 sequence: T1 sequence with T26Q, I54L

[10] = molecular target: T10, SIX6 (Homo sapiens, UniProt O95475 114-200, T165A)
T10 sequence: T1 sequence with T52A, I54L

[11] = molecular target: T11, SIX6 (Homo sapiens, UniProt O95475 114-200, L167V)
T11 sequence: T1 sequence with I54V

[12] = molecular target: T12, SIX6 (Homo sapiens, UniProt O95475 114-200)
T12 sequence: T1 sequence with I54L

[13] = molecular target: T13, SIX6 (Homo sapiens, UniProt O95475 114-200, T165I)
T13 sequence: T1 sequence with T52I, I54L

Sequence | binding signal [1] | binding signal [2] | binding signal [3] | binding signal [4] | binding signal [5] | binding signal [6] | binding signal [7] | binding signal [8] | binding signal [9] | binding signal [10] | binding signal [11] | binding signal [12] | binding signal [13]
CTGTATCA | 11.2 upbm affinity estimate (log intensity, higher = more binding, comparable within an allelic series) | 10.3 upbm affinity estimate (log intensity, higher = more binding, comparable within an allelic series) | 11.2 upbm affinity estimate (log intensity, higher = more binding, comparable within an allelic series) | 9.69 upbm affinity estimate (log intensity, higher = more binding, comparable within an allelic series) | 10.6 upbm affinity estimate (log intensity, higher = more binding, comparable within an allelic series) | 10.9 upbm affinity estimate (log intensity, higher = more binding, comparable within an allelic series) | 10.3 upbm affinity estimate (log intensity, higher = more binding, comparable within an allelic series) | 11.1 upbm affinity estimate (log intensity, higher = more binding, comparable within an allelic series) | 11.1 upbm affinity estimate (log intensity, higher = more binding, comparable within an allelic series) | 11.1 upbm affinity estimate (log intensity, higher = more binding, comparable within an allelic series) | 10.9 upbm affinity estimate (log intensity, higher = more binding, comparable within an allelic series) | 10.9 upbm affinity estimate (log intensity, higher = more binding, comparable within an allelic series) | 10.9 upbm affinity estimate (log intensity, higher = more binding, comparable within an allelic series)
CCGCCAGC | 9.01 upbm affinity estimate (log intensity, higher = more binding, comparable within an allelic series) | 9.02 upbm affinity estimate (log intensity, higher = more binding, comparable within an allelic series) | 9.07 upbm affinity estimate (log intensity, higher = more binding, comparable within an allelic series) | 9.02 upbm affinity estimate (log intensity, higher = more binding, comparable within an allelic series) | 9.06 upbm affinity estimate (log intensity, higher = more binding, comparable within an allelic series) | 9.02 upbm affinity estimate (log intensity, higher = more binding, comparable within an allelic series) | 9.03 upbm affinity estimate (log intensity, higher = more binding, comparable within an allelic series) | 9.05 upbm affinity estimate (log intensity, higher = more binding, comparable within an allelic series) | 9.1 upbm affinity estimate (log intensity, higher = more binding, comparable within an allelic series) | 9.05 upbm affinity estimate (log intensity, higher = more binding, comparable within an allelic series) | 9.06 upbm affinity estimate (log intensity, higher = more binding, comparable within an allelic series) | 9.05 upbm affinity estimate (log intensity, higher = more binding, comparable within an allelic series) | 9.03 upbm affinity estimate (log intensity, higher = more binding, comparable within an allelic series)
CGCAGCGC | 9.07 upbm affinity estimate (log intensity, higher = more binding, comparable within an allelic series) | 8.94 upbm affinity estimate (log intensity, higher = more binding, comparable within an allelic series) | 9.04 upbm affinity estimate (log intensity, higher = more binding, comparable within an allelic series) | 8.96 upbm affinity estimate (log intensity, higher = more binding, comparable within an allelic series) | 9.06 upbm affinity estimate (log intensity, higher = more binding, comparable within an allelic series) | 9.12 upbm affinity estimate (log intensity, higher = more binding, comparable within an allelic series) | 9.01 upbm affinity estimate (log intensity, higher = more binding, comparable within an allelic series) | 8.94 upbm affinity estimate (log intensity, higher = more binding, comparable within an allelic series) | 8.99 upbm affinity estimate (log intensity, higher = more binding, comparable within an allelic series) | 8.97 upbm affinity estimate (log intensity, higher = more binding, comparable within an allelic series) | 9.06 upbm affinity estimate (log intensity, higher = more binding, comparable within an allelic series) | 8.95 upbm affinity estimate (log intensity, higher = more binding, comparable within an allelic series) | 9.02 upbm affinity estimate (log intensity, higher = more binding, comparable within an allelic series)
CGTATCAA | 11.1 upbm affinity estimate (log intensity, higher = more binding, comparable within an allelic series) | 10.2 upbm affinity estimate (log intensity, higher = more binding, comparable within an allelic series) | 11.2 upbm affinity estimate (log intensity, higher = more binding, comparable within an allelic series) | 9.64 upbm affinity estimate (log intensity, higher = more binding, comparable within an allelic series) | 10.6 upbm affinity estimate (log intensity, higher = more binding, comparable within an allelic series) | 11.1 upbm affinity estimate (log intensity, higher = more binding, comparable within an allelic series) | 10.3 upbm affinity estimate (log intensity, higher = more binding, comparable within an allelic series) | 11.1 upbm affinity estimate (log intensity, higher = more binding, comparable within an allelic series) | 11 upbm affinity estimate (log intensity, higher = more binding, comparable within an allelic series) | 11.1 upbm affinity estimate (log intensity, higher = more binding, comparable within an allelic series) | 10.9 upbm affinity estimate (log intensity, higher = more binding, comparable within an allelic series) | 10.9 upbm affinity estimate (log intensity, higher = more binding, comparable within an allelic series) | 11 upbm affinity estimate (log intensity, higher = more binding, comparable within an allelic series)
CTCGATAC | 10.6 upbm affinity estimate (log intensity, higher = more binding, comparable within an allelic series) | 10 upbm affinity estimate (log intensity, higher = more binding, comparable within an allelic series) | 10.6 upbm affinity estimate (log intensity, higher = more binding, comparable within an allelic series) | 9.7 upbm affinity estimate (log intensity, higher = more binding, comparable within an allelic series) | 10.2 upbm affinity estimate (log intensity, higher = more binding, comparable within an allelic series) | 10.6 upbm affinity estimate (log intensity, higher = more binding, comparable within an allelic series) | 10.1 upbm affinity estimate (log intensity, higher = more binding, comparable within an allelic series) | 10.8 upbm affinity estimate (log intensity, higher = more binding, comparable within an allelic series) | 10.8 upbm affinity estimate (log intensity, higher = more binding, comparable within an allelic series) | 10.6 upbm affinity estimate (log intensity, higher = more binding, comparable within an allelic series) | 10.4 upbm affinity estimate (log intensity, higher = more binding, comparable within an allelic series) | 10.6 upbm affinity estimate (log intensity, higher = more binding, comparable within an allelic series) | 10.5 upbm affinity estimate (log intensity, higher = more binding, comparable within an allelic series)
GTGTATCA | 11.5 upbm affinity estimate (log intensity, higher = more binding, comparable within an allelic series) | 10.5 upbm affinity estimate (log intensity, higher = more binding, comparable within an allelic series) | 11.4 upbm affinity estimate (log intensity, higher = more binding, comparable within an allelic series) | 9.86 upbm affinity estimate (log intensity, higher = more binding, comparable within an allelic series) | 10.9 upbm affinity estimate (log intensity, higher = more binding, comparable within an allelic series) | 11.2 upbm affinity estimate (log intensity, higher = more binding, comparable within an allelic series) | 10.5 upbm affinity estimate (log intensity, higher = more binding, comparable within an allelic series) | 11.5 upbm affinity estimate (log intensity, higher = more binding, comparable within an allelic series) | 11.4 upbm affinity estimate (log intensity, higher = more binding, comparable within an allelic series) | 11.4 upbm affinity estimate (log intensity, higher = more binding, comparable within an allelic series) | 11.2 upbm affinity estimate (log intensity, higher = more binding, comparable within an allelic series) | 11.3 upbm affinity estimate (log intensity, higher = more binding, comparable within an allelic series) | 11.2 upbm affinity estimate (log intensity, higher = more binding, comparable within an allelic series)
